Experimental data reported in PubChem BioAssay AID624304 (Sanford-Burnham Center for Chemical Genomics, 2012).
About 1,800 (0.5%) of roughly 360,000 compounds were called active.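 Rule for the calls: active = interference check ratio from 0.5 to 1.5 plus GFP to RFP signal ratio inhibition reaching or exceeding a fixed threshold (cut at about 30% in these data, passing the limit was not always enough); inactive = the rest.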 The entries come from a sample that favours actives as a whole.

test: gst-4 reporter inhibition in live C. elegans – whole organism, uHTS, GFP/RFP fluorescence ratio, strain VP596, SKN-1 inhibitor project, primary screen (AID 624304); conditions: C. elegans VP596 Pgst-4::GFP/RFP ratio, acrylamide-induced, 24 h; at 21.8 µM; active compounds read high

| Structure (SMILES) | inhibition |
| --- | --- |
| CC1CCCN1CCC(C(N)=O)(c1ccccc1)c1ccccc1 (stereo not given) | -0.187% (inactive) |
| CN(C)C(=O)Oc1ccc(NC(=O)N2CCOCC2)cc1 | 12% (inactive) |
| CN(C)CC1Oc2ccccc2OC1(O)c1ccccc1 (stereo not given) | -1.82% (inactive) |
| Cc1ccc(P(=S)(c2ccc(C)o2)N2CCOCC2)o1 | 36.8% (active) |
| CC[N+]1(C)CCCC(OC(=O)C(O)(c2ccccc2)c2ccccc2)C1 (stereo not given) | -6.17% (inactive) |
